High-throughput results deposited in PubChem by several laboratories.
The list is not random: actives were taken first. Their share in the collection is about 3.2%.
LGR2 inh: inhibitors of bursicon-induced Drosophila LGR2 receptor cAMP signaling; HEK293 LGR2, CRE-luciferase, bursicon-stimulated, 4 h; inhibition, % at 9.99 µM; 380,000 compounds, 0.35% hits;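 active means drop in luminescence signal, shown as inhibition above about 50% in the replicate tests, limit read from the data, passing the limit was not always enough; inconclusive means probably only some replicates passing the limit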;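 further: agonist challenge used bursicon conditioned medium at about half maximal strength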
TROY NFkB inh: inhibitors of TROY-dependent NF-kB signaling | inhibition, % at 10 µM | Q293 LMP1-TROYcd NF-kB luciferase reporter, 4 h | 360,000 compounds, 0.98% hits;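 active means compounds whose plate-normalised and pattern-corrected inhibition of the luciferase reporter signal at the single screening dose is 50% or more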
TWEAK-Fn14 inh: TWEAK-Fn14 signaling inhibition; TWEAK-stimulated Fn14 reporter cells, luciferase luminescence, 8 h; inhibition, % at 10 µM; 360,000 compounds, 2% hits; AID 1159606; in the data active means inhibition above about 50%
EWS-Fli block: inhibitors of EWS/Fli oncoprotein transcriptional activity. A673 NR0B1-luciferase reporter, viability-normalised. inhibition, % at 12.6 µM. 350,000 compounds, 0.67% hits;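 active means mean inhibition of at least 50% after viability correction, with every replicate also passing that limit; inconclusive means mean reaches 50% but only one of two replicates passes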;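 further: firefly luciferase signal divided by Alamar Blue viability fluorescence both relative to DMSO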
LMP1 NFkB inh: reduces LMP1-driven NF-kappaB luciferase signal. LMP1-induced NF-kappaB luciferase reporter cells, luminescence. inhibition, % at 12.5 µM. 350,000 compounds, 0.69% hits. AID 504558; in the data active means inhibition above about 41%; inconclusive means no clear call, values can overlap the other calls;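 further: 0% = neutral control wells and 100% = reference inhibitor control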
PAX8 inh HTS: PAX8 transcriptional activity inhibition; inhibition, % at 12.6 µM; 360,000 compounds, 1.2% hits; AID 652154; RMG-I TPO-luciferase reporter, SteadyGlo, 24 h;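 active means mean replicate inhibition at least 60% with every replicate also reaching 60%; inconclusive means only one of the two criteria is met; inactive means mean below 60% and not all replicates reaching 60%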;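 further: luciferase light reporting Pax8 driven TPO promoter activity; plate controls were median of neutral control wells for no effect and mitoxantrone controls for full effect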
Numbers without * were called inactive; ? = inconclusive; . = no result given.

SMILES	LGR2 inh	TROY NFkB inh	TWEAK-Fn14 inh	EWS-Fli block	LMP1 NFkB inh	PAX8 inh HTS
CCCNc1ccc(C(=O)OCC)cc1[N+](=O)[O-]	-47	-29	-16	2	-29	-144
COc1ccc(/C=N\NC(=O)c2ccc(Cn3cc(Br)c([N+](=O)[O-])n3)o2)c(OC)c1C	.	5	63*	9	-1	28
COc1ccc2nc(C)cc(N/N=C/c3cccc(OC)c3O)c2c1	5	-42	-59	68*	5	95*
CN1C(=O)c2cc(NC(=O)Cc3cccs3)ccc2OC[C@@H]2O[C@@H](CC(=O)NCc3ccc(-c4ccccc4)cc3)CC[C@H]21	.	.	.	71*	.	66*
C[C@H]1CN([C@@H](C)CO)C(=O)c2cc(NC(=O)C3CCCCC3)ccc2O[C@@H]1CN(C)S(=O)(=O)c1ccc(Cl)cc1	.	.	.	-7	.	14
O=C(C[C@@H]1CC[C@H](NS(=O)(=O)c2ccccc2F)[C@H](CO)O1)NCCCN1CCOCC1	-14	.	.	-5	.	-2
O=C1N(CCS(=O)(=O)c2ccccc2)Cc2ccccc2C[C@@]12COC(c1ccc(OCCCO)cc1)=N2	.	.	.	-20	.	.
Cc1csc2ncnc(N3CCN(C(=S)Nc4ccc(F)cc4F)CC3)c12	42	90*	54*	9	.	-4
CS(=O)(=O)N1CCN(c2ccnc3cc(Cl)ccc23)CC1	3	21	67*	0	7	8
COc1ccc(C(=O)Nc2cccc(/C=C/c3nc4ccccc4c(=O)[nH]3)c2)cc1	3	27	57*	8	-6	64*
S=C(NCCc1ccccc1)Nc1cccc2cnccc12	-2	36	40	14	24	7
O=C(NNc1nc2ccccc2s1)c1ccccc1F	-28	69*	3	-7	-8	.
C[C@@H]1CN([C@@H](C)CO)S(=O)(=O)c2ccc(C#CCN(C)C)cc2O[C@@H]1CN(C)C	10	.	.	-10	.	.
Cc1ccc(NS(=O)(=O)c2ccc(Cl)c(NC(=S)NC(=O)C3CCCCC3)c2)cc1Cl	3	36	65*	.	-7	16
COc1ccc(NC(=O)c2ccccn2)cc1	.	57*	84*	.	52*	.
Nc1c(C(=O)NCCN2CCOCC2)c2nc3ccccc3nc2n1CCc1ccccc1F	.	16	16	.	10	.
O=C(CN1c2ccccc2Sc2ccccc21)NNC(=O)Nc1ccc(Cl)cc1	.	31	11	4	-5	-9
COc1ccc(NC(=O)Nc2ccc3c(c2)CC(=O)N([C@@H](C)CO)C[C@@H](C)[C@H](CN(C)S(=O)(=O)c2ccc(C)cc2)O3)cc1	-2	.	.	-6	.	-6
C[C@H](CO)N1C[C@H](C)[C@H](CN(C)C(=O)Nc2ccc(C(F)(F)F)cc2)OCCCC[C@H](C)Oc2ccc(NS(=O)(=O)c3cccs3)cc2C1=O	-22	.	.	8	.	66*
CC(=O)N(C)C[C@H]1Oc2ncc(/C=C/c3ccccc3)cc2C(=O)N([C@H](C)CO)C[C@H]1C	-3	.	.	-9	.	.
C[C@@H]1CN([C@H](C)CO)C(=O)c2cc(NC(=O)Nc3ccc(C(F)(F)F)cc3)ccc2O[C@@H](C)CCCCO[C@H]1CN(C)C(=O)c1ccccc1	-3	.	.	46	.	102*
CCC(=O)N(C)C[C@H]1Oc2cc(C3=CCCC3)ccc2S(=O)(=O)N([C@@H](C)CO)C[C@H]1C	0	.	.	4	.	.
CN(C)c1ccc(C(=O)n2nnc3ccccc32)cc1	.	7	94*	.	13	.
COCCCn1c(SCC(=O)Nc2ccc(C)cc2)nc2ccccc2c1=O	-11	12	-3	-9	1	12
C[C@@H]1CCCCO[C@H](CN(C)C(=O)NC2CCCCC2)[C@@H](C)CN([C@H](C)CO)C(=O)c2cc(NC(=O)Nc3ccc(C(F)(F)F)cc3)ccc2O1	11	.	.	4	.	-2
SMILES	LGR2 inh	TROY NFkB inh	TWEAK-Fn14 inh	EWS-Fli block	LMP1 NFkB inh	PAX8 inh HTS
Cc1cc(C)n(S(=O)(=O)c2ccc(F)cc2)n1	5	-2	73*	-4	-2	-2
Nc1nccc(-c2cc(-c3ccc(Cl)cc3Cl)no2)n1	60*	26	78*	-22	-6	-61
CCCNC(=O)C1(C)CCCN(Cc2ccc(-c3ccccc3)o2)C1 (configuration not stated)	24	2	70*	4	.	12
COC(=O)C1=C(C)NC(=O)NC1c1ccc(OC)c(OC)c1 (configuration not stated)	8	15	-5	-2	1	-6
NNc1ncnc2scc(-c3ccc(Cl)cc3)c12	-1	0	14	19	5	14
O=C(O)C[C@H]1C[C@H]2c3cc(NC(=O)c4ccc5c(c4)OCO5)ccc3O[C@H]2[C@H](CO)O1	-14	.	.	7	.	-9
O=C(Nc1ccc(Br)cc1)c1ccc(F)c(S(=O)(=O)NCc2cccs2)c1	20	41	58*	.	29	19
CCOC(=O)c1c(-c2ccccc2)nnn1-c1nc(OCC)nc(N2CCCCC2)n1	.	10	53*	.	13	28
CCCC(=O)Nc1ccc(C(=O)n2nnc3ccccc32)cc1	.	-3	7	.	8	-11
CCOC(=O)Nc1ccc2c(c1)N(C(=O)CCN1CCOCC1)c1ccccc1S2=O (configuration not stated)	.	30	14	.	22	106*
CC(=O)/C(N=Nc1cc2c(c([N+](=O)[O-])c1C)C(C)(C)CC2(C)C)=C(\C)O	.	81*	96*	19	.	16
CCN1[C@@H]2Cn3c(ccc(-c4ccc(F)cc4)c3=O)[C@H]1[C@@H](C(=O)Nc1ccccc1)[C@@H]2CO	-1	.	.	8	.	1
COCCn1cnc2c1c(=O)n(CC(=O)NC(=O)NC(C)(C)C)c(=O)n2Cc1ccccc1	-13	-3	26	0	.	-8
CCCNC(=O)Nc1ccc2c(c1)C(=O)N(C)C[C@@H](OC)[C@H](C)CN(Cc1ccccn1)[C@@H](C)CO2	-13	.	.	0	.	2
CCC1N=C(SC)NC(C)=C1C(=O)c1ccccc1 (configuration not stated)	-11	2	-11	0	-9	1
COc1ccc(/C=N/Nc2ccc(C(=O)O)cc2)cc1OC	-11	-24	44	-37	-4	-60
